Wnt act = Wnt/beta-catenin pathway activators, primary screen, cell-based, plate reader, single point. activation, % at 9.35 µM. 300,000 tested, 1.2% active. Wnt/beta-catenin reporter cell assay, activator; in the data active means activation above about 30%, passing the limit was not always enough; inconclusive means no clear call, values can overlap the other calls;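 further: 0% = neutral control wells and 100% = positive control wells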
DAX1 inh = DAX1 (NR0B1) inhibitors on StAR promoter, primary screen, cell-based, luminescence, SF-1 (NR5A1), full-length DAX-1; HEK293T StAR-luciferase reporter, SF-1/DAX-1 repression relief; inhibition, % at 6.8 µM; AID 652010, 2013; 370,000 tested, 1.1% active;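 active means inhibition above the mean over all tested compounds plus 3 SD, cut at about 3.6% in these data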;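 further: 0% = DAX-1 cells with DMSO and 100% = cells lacking DAX-1 with DMSO; higher inhibition means more luminescence from relief of DAX-1 repression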
esBAF inh = Bmi1 luciferase reporter increase in mESCs, primary screen, esBAF inhibitor project, mouse ES cells, Bmi1 luciferase knock-in, single point; 24 h; 100% = twice the neutral-well signal; 350,000 tested, 2% active; reporter increase, % at 12.5 µM; in the data active means activation above about 40%; inconclusive means no clear call, values can overlap the other calls;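 further: 0% = median of the plate's neutral control wells and 100% = double that signal; a rise in the Bmi1 reporter signal indicates esBAF inhibition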
hcDAF12 agonist = H. contortus DAF-12 nuclear receptor activators, primary screen, cell-based, luminescence, HEK293, lit1-tk-luc reporter. HEK293 hcDAF-12 lit1-tk-luc reporter; 0% DMSO, 100% Δ7-dafachronic acid. activation, % at 6.8 µM. 370,000 tested, 1.4% active. AID 652067, 2013;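 active means activation above the mean of all tested compounds plus 3 SD, cut at about 5.5% in these data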;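 further: 100% = response to 3 µM Δ7-dafachronic acid high control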
ssDAF12 agonist = S. stercoralis DAF-12 nuclear receptor activators, primary screen, cell-based, luminescence, HEK293, GRIP1 co-expression, lit1-tk-luc; Nuclear hormone receptor DAF-12 (Strongyloides stercoralis); HEK293 ssDAF-12/GRIP1 lit1-tk-luc reporter; % of 3 µM dafachronic acid response; activation, % at 6.8 µM; 370,000 tested, 1% active;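 active means activation above the mean over all tested compounds plus 3 SD, cut at about 0.9% in these data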;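 further: 0% = DMSO-only wells and 100% = 3 µM delta7-dafachronic acid wells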
hgDAF12 agonist = H. glycines DAF-12 receptor agonists, primary screen, cell-based, luminescence, HEK293, GAL4 fusion, UAS-luciferase. HEK293 GAL4-hgDAF12 UAS-luciferase reporter, agonist luminescence; normalized to butyrate control. activation, % at 6.8 µM. 370,000 tested, 1.8% active;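 active means activation above a cutoff set at the mean of all screened compounds plus 3 SD, cut at about 10% in these data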;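 further: 0% = DMSO wells and 100% = sodium butyrate wells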
Ring1 derepress = Ring1 mRNA increase in mouse ESCs, confirmation, esBAF inhibitor project, cell-based, mouse ESC, RT-qPCR, cherry-pick. mouse ESC E14, Ring1 mRNA RT-qPCR fold change. fold change at 33 µM. shares compounds with esBAF inh. AID 743176, 2013. 550 tested, under 10 active;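 active means Ring1 gene expression raised more than 2-fold over untreated cells in both replicates at either tested dose; inconclusive means only one replicate above 2-fold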;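 further: Ring1 transcript normalised to actin housekeeping signal by TaqMan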
esBAF Fgf4 qPCR = Fgf4 mRNA decrease in mouse ESCs, confirmation, esBAF inhibitor project, cell-based, mouse ESC, RT-qPCR, cherry-pick | AID 743177, 2013 | mouse ESC E14, Fgf4 mRNA qPCR fold change; hits give low values | 550 tested, 4% active | shares compounds with esBAF inh | Fgf4 expression fold change at 33 µM;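 active means Fgf4 expression under 0.8 fold of control in both repeat measurements at one or both tested doses; inconclusive means under 0.8 fold in just a single repeat measurement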;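 further: Fgf4 transcript normalised to actin in duplex TaqMan qPCR; cells exposed to compound for 24 h before lysis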
Bmi1 derepress = esBAF inhibition via Bmi1 de-repression, confirmation, cell-based, RT-qPCR, mouse ESC, single point, cherry-pick; shares compounds with esBAF inh; mouse ESE14 ES cells, Bmi1 mRNA qPCR fold; hits give high values; fold change at 33 µM; 550 tested, under 10 active;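 active means Bmi1 expression fold change above 6 at either tested concentration, seen in replicate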;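 further: higher fold means more Bmi1 de-repression and stronger esBAF inhibition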
A549 cytotox = A549 cell cytotoxicity, cytotoxicity control, plate reader, single point, cherry-pick. shares compounds with esBAF inh. cell viability change % (negative = cytotoxic), % at 25 µM, hits read low. 550 tested, under 10 active. AID 743188, 2013; call rule not given here
HepG2 tox SP = HepG2 cell cytotoxicity, cytotoxicity control, plate reader, single point, cherry-pick; AID 743189, 2013; shares compounds with esBAF inh; activity change, negative = inhibition, % at 25 µM; 550 tested, 4% active; hits give low values; in the data active means activity change below about -50%
HEK293 tox SP = HEK293 cell cytotoxicity, cytotoxicity control, plate reader, single point, cherry-pick; shares compounds with esBAF inh; activity change, negative = inhibition, % at 25 µM, hits read low; 550 tested, 3% active; in the data active means activity change below about -38%, passing the limit was not always enough
An asterisk follows results filed as active; ? = inconclusive; · = not tested or not shown. Compounds with a hit are over-represented: about 4.2% of the library has one in this group of screens.

SMILES | Wnt act | DAX1 inh | esBAF inh | hcDAF12 agonist | ssDAF12 agonist | hgDAF12 agonist | Ring1 derepress | esBAF Fgf4 qPCR | Bmi1 derepress | A549 cytotox | HepG2 tox SP | HEK293 tox SP
O=C1CC(N2CCN(c3ccc(F)cc3)CC2)C(=O)N1Cc1cccs1 (configuration not stated) | -1.3 | 0.3 | 9.0 | 0.1 | -0.6 | 1.3 | · | · | · | · | · | ·
COc1cccc(CC(=O)Nc2nc3ccccc3[nH]2)c1 | 0.8 | 0.2 | 6.8 | 0.4 | -1.6 | 1.8 | · | · | · | · | · | ·
Oc1ccc(-c2nccc(-c3ccccn3)n2)cc1 | 24.1 | 1.1 | 59.6* | 1.0 | -0.7 | 8.1 | 1.29 | 1.03 | 1.4 | 2.2 | 8.8 | 10.9
Cc1ccc(S(=O)(=O)NCC[C@@H]2CC[C@@H](NS(=O)(=O)c3ccccc3Cl)[C@@H](CO)O2)cc1 | · | · | -4.0 | · | · | · | · | · | · | · | · | ·
COCCCN(C(=S)Nc1ccc(OC)cc1)C(C)c1ccncc1 (configuration not stated) | -1.4 | 0.2 | · | -1.9 | -1.4 | -0.3 | · | · | · | · | · | ·
C[C@H]1CCCCO[C@H](CN(C)S(C)(=O)=O)[C@@H](C)CN([C@@H](C)CO)C(=O)c2cc(NS(C)(=O)=O)ccc2O1 | · | · | 0.9 | · | · | · | · | · | · | · | · | ·
CNC[C@H]1Oc2ccc(N)cc2C(=O)N([C@@H](C)CO)C[C@@H]1C | · | · | -8.3 | · | · | · | · | · | · | · | · | ·
c1ccc(Nc2nc(-c3ccncc3)cs2)cc1 | · | 0.7 | 58.9* | 2.6 | -0.6 | 11.0* | 1.38 | 1.08 | 3.48 | -11.5 | 43.3 | -8.2
COc1ccccc1N1CCN(Cc2c[nH]c3ccccc23)CC1 | 1.3 | -0.9 | · | 1.8 | 0.4 | 1.3 | · | · | · | · | · | ·
C=CCNc1nc(-c2ccc(O)c(C(N)=O)c2)cs1 | -2.8 | 0.6 | 59.0* | 0.4 | -0.7 | 1.6 | 1.19 | 1.04 | 1.33 | -7.4 | -36.0 | -5.9
NNC(=O)c1nc2ccccc2s1 | -1.4 | 3.2 | 67.8* | 2.1 | 0.4 | 5.4 | 1.17 | 0.833 | 1.67 | -4.9 | -47.9 | -9.6
C[C@@H]1CN([C@@H](C)CO)C(=O)c2cc(NC(=O)C3CC3)ccc2O[C@@H]1CN(C)Cc1ccc(C(F)(F)F)cc1 | · | · | -6.8 | · | · | · | · | · | · | · | · | ·
CC1(C)CC(N=c2cc(-c3ccccc3)oc3ccc(Cl)cc23)CC(C)(C)N1 | 8.9 | 0.3 | · | -1.2 | -1.2 | 3.8 | · | · | · | · | · | ·
Nc1ccc2c(c1)C(=O)c1ccc(N)cc1-2 | -1.7 | -0.1 | 76.1* | 0.1 | -0.7 | 1.7 | 1.25 | 0.939 | 1.74 | -0.5 | -3.5 | 5.8
CCC(=O)N[C@@H]1CC[C@H](CC(=O)NCc2ccccc2OC)O[C@H]1CO | · | · | -1.8 | · | · | · | · | · | · | · | · | ·
O=C(O)c1cc2c(ccc3ccccc32)o1 | -2.1 | 0.5 | -3.3 | 0.6 | -1.3 | 3.5 | · | · | · | · | · | ·
COc1ccc(C)c2sc(=NC(=O)c3cccc(N4C(=O)CCC4=O)c3)n(C)c12 | 0.0 | 0.4 | 75.8* | 0.3 | -0.8 | -0.8 | 1.5 | 0.982 | 1.61 | -9.5 | -18.6 | 2.3
COc1ccc(-c2csc(Nc3cc(C)ccn3)n2)cc1C | 13.0 | -0.2 | 46.4* | -1.3 | -1.6 | 3.1 | 1.27 | ? | 1.39 | -5.7 | -19.7 | -8.5
COc1ccc(S(=O)(=O)N(C)C[C@H]2Oc3ccc(NS(C)(=O)=O)cc3C(=O)N([C@@H](C)CO)C[C@H]2C)cc1 | · | · | 2.1 | · | · | · | · | · | · | · | · | ·
COc1ccc(-c2ccc3oc(-c4ccsc4)cc(=O)c3c2)cn1 | 47.9* | 0.2 | 68.2* | -1.0 | -1.0 | 5.8 | 1.36 | 0.939 | 1.47 | -0.7 | -21.8 | -2.5
CNC(=O)c1ccc(-c2cc3onc(-c4ccccc4)c3c(=O)n2C)cc1 | 42.5* | 0.5 | 81.2* | 2.4 | -1.1 | 1.0 | 0.924 | 0.882 | 1.48 | -10.1 | 14.9 | -1.8
Cc1ccc(N=Nc2c(N)n[nH]c2N)cc1 | 8.9 | 0.9 | 34.0 | 1.9 | -0.9 | 6.4 | · | · | · | · | · | ·
CCOc1ccc(CCNC(=O)COC(=O)Cc2ccc(F)cc2)cc1OCC | 0.2 | 1.0 | 2.1 | -2.0 | -1.0 | -0.1 | · | · | · | · | · | ·
O=C(NCc1cccs1)c1cccc2c(-c3cccnc3)coc12 | -0.7 | -0.4 | 35.0 | -1.2 | -1.4 | 6.4 | · | · | · | · | · | ·
O=C(NCC[C@@H]1CC[C@H](NC(=O)C2CC2)[C@H](CO)O1)c1cc(Cl)cc(Cl)c1 | · | · | -0.1 | · | · | · | · | · | · | · | · | ·
C/C(=N\O)c1ccc2c3ccccc3n(C)c2c1 | 3.6 | 1.9 | 58.0* | 1.6 | -0.7 | 4.6 | 1.24 | 0.983 | 1.01 | -12.9 | 3.0 | -9.9
Cc1noc(C)c1S(=O)(=O)Nc1ccc2c(c1)C(=O)N([C@@H](C)CO)C[C@@H](C)[C@@H](CN(C)S(=O)(=O)c1ccc(Cl)cc1)OCCCC[C@H](C)O2 | · | · | 3.2 | · | · | · | · | · | · | · | · | ·
Cc1ccc(NC(=O)CN2C(=O)N/C(=C/c3ccccc3OCc3cccc(C(=O)O)c3)C2=O)cc1 | 11.3 | 1.1 | 39.5 | 1.8 | -0.5 | 4.4 | 1.18 | 0.838 | 1.22 | -8.0 | -0.2 | -7.0
Cc1ccccc1-c1cnn(-c2cccc([N+](=O)[O-])c2)c1N | 2.4 | 0.2 | 34.4 | -1.1 | -0.9 | 2.7 | · | · | · | · | · | ·
COc1ccc2nc3ccccc3[n+]([O-])c2c1 | 4.0 | 2.1 | 72.1* | -1.2 | -0.6 | 8.4 | 1.38 | 1.3 | 2.53 | -6.2 | -13.7 | -11.0

Screens: PubChem, several laboratories
